Most compounds without a hit are left out; they make up all but 3.5% or so of the library.
Pf apPOL block – Pf-apPOL DNA polymerase inhibition. hit rate 0.25% among 210,000. AID 1794808. Recombinant Pf-apPOL, molecular beacon fluorescence, 1.5 h. inhibition, % at 10 µM
mHTT-CaM PPI inh – mHTT-calmodulin interaction abrogation | P42858 | AlphaScreen His-mHTT/GST-CaM binding, luminescence | inhibition, % at 15 µM | hit rate 3.6% among 190,000 | AID 1671202;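 further: 0% = both proteins with DMSO and 100% = one protein alone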
Starred values were filed as active, the others as inactive; i = inactive; x = no result given; + = active, no number. No stated cut-off is given here; in the data, active means inhibition above about 50%; inactive means the rest.

SMILES	Pf apPOL block	mHTT-CaM PPI inh
CCCCCCCCCC(=O)Nc1nc2c(s1)CCc1cc(OC)ccc1-2	-5.0	x
O=C(Cc1csc(SCC(=O)c2cccs2)n1)NCCc1c[nH]c2ccccc12	-8.4	30.2
Cc1ccc2nc(/C(C#N)=C/c3ccc(-c4ccc5c(c4)C(=O)NC5=O)o3)[nH]c2c1	-4.1	68.0*
CC12CN3CCN(CC(C3)/C1=N/N=C/c1ccc3c(c1)OCO3)C2	x	i
Cc1sc2ccn(C)c(=O)c2c1C(=O)N1CCN(c2cccc(Cl)c2)CC1	-1.0	96.0*
CCC(=O)Nc1cccc(-c2noc(C3CCN(C(=O)c4ccc(C)cc4)CC3)n2)c1	0.5	17.1
COC(=O)c1ccc(-c2c(-c3cccc(OC)c3)oc3c2C(O)CCC3)cc1 (centres undefined)	1.5	5.6
COc1ccc(CCNC(=O)Cc2ccc(OC)c(OC)c2)cc1OC	-2.2	x
Cc1cccc(-c2noc(C3CCCN3C(=O)NC3CCCC3)n2)c1 (centres undefined)	-2.2	-3.9
COc1cc(C(=O)Nc2ccc(Cl)cc2)cc(OC)c1OC	-6.5	-6.4
CCc1ccc(NC(=O)c2cc(S(=O)(=O)N3CCc4ccccc43)ccc2F)cc1	-2.2	-15.0
CSc1sc(C(=O)NCc2cccs2)c(-c2ccc(Cl)cc2)c1C#N	-6.8	x
N#C/C(=C\c1ccco1)c1nc2ccccc2[nH]1	-7.8	2.7
Cc1ccc(C(C)(c2ccc(N)cc2)c2ccc(N)cc2)cc1	-11.9	67.6*
Cc1cccc(C2=NN(c3ccc(Br)cc3)[C@@H](C(=O)N3CCOC3=O)[C@@H]2c2ccc([N+](=O)[O-])cc2)c1	-10.4	50.4*
C[N+](C)(CC(=O)c1ccc(Br)cc1)CC12CC3CC(CC(C3)C1)C2	x	-0.1
Cc1ccc(/C=C(\C#N)c2nc(-c3ccc(Br)cc3)cs2)o1	-1.2	14.4
S=C(NCCc1ccccc1)N1CCOCC1	-10.8	x
COCC(=O)Nc1cc(OC)ccc1OC	-9.0	3.4
CCOc1cc(/C=C(\C#N)c2nn(-c3ccccc3)c(N)c2C#N)cc(Br)c1OC	-1.7	56.2*
COc1ccccc1NCC(=O)c1ccc(C)c(C)c1	64.6*	34.0
O=C(/C=C/c1cn(-c2ccccc2)nc1-c1cccnc1)c1cccs1	0.0	51.7*
Cc1ccc(C(=O)Nc2ccc3c(c2)OCO3)cc1	0.5	47.0
CCOC(CCn1c(SCC(=O)NCc2ccco2)nc2ccccc2c1=O)OCC	-0.3	4.0
O=C1C2C3c4ccccc4C(c4ccccc43)C2C(=O)N1CCc1c[nH]c2ccccc12 (centres undefined)	-89.3	100.3*
SMILES	Pf apPOL block	mHTT-CaM PPI inh
Cn1c(=O)n(C)c2cc(N=Cc3ccc(Br)c([N+](=O)[O-])c3)ccc21	-5.2	29.0
COCCCNc1ncnc(N)c1[N+](=O)[O-]	-5.0	-6.0
CC1=NN(c2nc(-c3ccc(C)cc3)cs2)C(=O)/C1=C/c1ccc(N(C)C)cc1	-9.0	56.0*
COc1ccc(NC(=O)C2CC(=O)N(c3ccccc3)C2)cc1 (centres undefined)	2.5	0.1
COc1ccc(OC)c(NC(=O)N2CCC3(CC2)Nc2cc(F)ccc2-n2cccc23)c1	1.2	63.2*
CN1c2cc(Cl)ccc2C(=O)NC12CCN(C(=O)Nc1ccc3c(c1)OCO3)CC2	-8.8	23.8
COc1ccccc1CNc1nc(C)nc2sc3c(c12)CCC3	-4.6	-4.0
CCN1CCn2cc(C(=O)NCc3ccc(F)cc3)nc2C1	-4.7	41.9
Cc1ccc(O)c(NC(=O)c2nn3c(c2Cl)NC(c2ccccc2)CC3C(F)(F)F)c1 (centres undefined)	-1.9	54.0*
CC(NC(=O)c1cn2c(n1)CSCC2)c1ccc(F)cc1 (centres undefined)	-6.4	92.7*
COc1cccc2cc(C(=O)Nc3sc(-c4ccccc4)cc3C(N)=O)oc12	0.1	-35.7
COc1ccc(CNC(=O)c2ccnc(N3CCNC(c4ccccc4)C3)c2)c(OC)c1 (centres undefined)	-0.9	47.4
COc1ccc(C(=O)N2CCC(n3c(-c4ccco4)nc4cccnc43)C2)cc1 (centres undefined)	-5.1	-5.2
CC(=O)N1CCC(n2c(C)nc(C(=O)NCc3ccc(F)cc3)c2C)CC1	-3.0	7.7
Cc1nc2sccn2c1-c1csc(Nc2cccc(O)c2)n1	-2.7	73.0*
Nc1ccc(-c2ccc(S(=O)(=O)c3cccc(N)c3)cc2N)cc1	4.1	68.6*
O=C1C(=O)N(Cc2ccc(Cl)c(Cl)c2)c2ccc([N+](=O)[O-])cc21	2.5	91.0*
COc1cc2c(cc1OC)C(C(=O)NCc1ccco1)C(c1ccc(SC)cc1)N(C)C2=O (centres undefined)	-1.2	45.0
COc1ccc(NC(=O)c2ccc(N(Cc3ccc(C)cc3)S(C)(=O)=O)cc2)cc1OC	-3.8	17.6
Nc1sc2c(c1CO)CCCC2	x	33.8
Cc1cccc(NC(=O)C2CCN(c3ccc(F)c(F)c3)C2=O)c1 (centres undefined)	1.9	-2.0
O=C(CNc1c2ccccc2nc2ccccc12)NC(Cc1c[nH]c2ccccc12)C(=O)O (centres undefined)	0.4	32.0
CN(C)Cc1c(O)ccc2c(=O)c(Oc3ccc4ccccc4c3)c(C(F)(F)F)oc12	-1.3	76.0*
Oc1ccc(Cl)c2c1NC(c1ccc(Cl)cc1)C1CC=CC21 (centres undefined)	-2.8	100.0*
O=C(NCc1cccnc1)/C(=N\O)c1ccccn1	11.4	+
SMILES	Pf apPOL block	mHTT-CaM PPI inh
CCOc1cc(C(=O)Nc2ccc([N+](=O)[O-])cc2)cc(OCC)c1OCC	-2.1	0.5
OCCNCC(O)Cn1c2ccccc2c2ccccc21 (centres undefined)	-4.5	1.9
N#Cc1c(-c2ccco2)cc(-c2cccs2)[nH]c1=O	83.1*	x
CCc1cc2c(=O)c(-c3ccc4c(c3)OCCO4)c(C)oc2cc1OC(C)C	2.1	1.9
CC(=O)Nc1cc(C(=O)N2CCN(c3cccc(C)c3)CC2)c2ccc(C)nc2c1	-402.1	68.3*
Cc1cc(N2CCN(C)CC2)nc2ccc(NC(=O)/C=C/c3cccs3)cc12	-0.3	76.0*
COc1cc(/C=C(\C#N)c2nc3ccccc3[nH]2)cc(Br)c1O	8.3	1.0
O=C(c1ccc(F)cc1)N1CCCC2(CC(c3ccncc3)=CO2)C1 (centres undefined)	-4.7	-13.1
Cc1[nH]c2ccccc2c1/C=N\Nc1nc2ccccc2[nH]1	x	+
O=C(c1cc(Cl)ccc1Cl)N1CCC(c2ccccc2)C1 (centres undefined)	-7.1	-18.2
CCCC(=O)N1CCC2(CC1)NC(=O)c1ccccc1O2	-4.8	3.0
Cc1ccc(C)n1-c1ccc(C(=O)NN)c(Cl)c1	1.7	31.2
CC(=O)CC1c2cc(F)ccc2C=C(c2ccsc2)N1c1ccc(-c2cccnc2)cc1 (centres undefined)	4.5	9.1
CN1CCc2cc(C(CNC(=O)c3cccs3)N3CCOCC3)ccc21 (centres undefined)	-19.3	95.4*
Cc1sc(NC(=O)Cc2ccccc2)nc1-c1ccccc1	5.6	-1.8
Cc1ccc(/C=C2\Sc3ccccc3C2=O)c(O)c1	-2.4	31.0

Bioassay records as filed in PubChem BioAssay.
